“And” between values parts separate entries of the source, which are not always exact repeats. Equal values may be shown once. Records with an inconclusive call do not appear. The source made the active and inactive calls. Unless noted, the limit is not given here; nearly all actives have AC50 up to about 26 µM.
How the values were obtained:
[1] = viability loss in pontine glioma line – cell-based, SU-DIPG-XVII, MIPE5.0, CellTiter-Glo, qHTS, dose response (AID 1347060); settings: CellTiter-Glo ATP luminescence;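 as to AC50: cells exposed to compound for 48 hours before viability readout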
[2] = viability loss in pontine glioma line – cell-based, SU-DIPG-XIII, MIPE4.0, CellTiter-Glo, qHTS, dose response (AID 1347061; cut-off not given, nearly all actives have AC50 up to about 37 µM;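 also: cells exposed to compound for 48 hours before readout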); settings: CellTiter-Glo ATP luminescence
[3] = viability loss in pontine glioma line – cell-based, JHH-DIPG-1, MIPE4.0, CellTiter-Glo, qHTS, dose response (AID 1347062; cut-off not given, nearly all actives have AC50 up to about 27 µM;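 as to AC50: cells exposed to compound for two days before readout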); settings: JHH-DIPG-1 viability, CellTiter-Glo ATP luminescence
[4] = viability loss in pontine glioma line – cell-based, SU-DIPG-IV, MIPE4.0, CellTiter-Glo, qHTS, dose response (AID 1347063; cut-off not given, nearly all actives have AC50 up to about 30 µM;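 also: compound exposure lasted 48 hours before the viability readout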); settings: CellTiter-Glo ATP luminescence
[5] = viability loss in pontine glioma line – cell-based, SU-DIPG-XIII, MIPE5.0, CellTiter-Glo, qHTS, dose response (AID 1347064; cut-off not given, nearly all actives have AC50 up to about 23 µM;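 as to AC50: cells exposed to compound for 48 hours before the viability read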); settings: CellTiter-Glo ATP luminescence
[6] = viability loss in pontine glioma line – cell-based, SU-DIPG-XXV, MIPE5.0, CellTiter-Glo, qHTS, dose response (AID 1347065); settings: CellTiter-Glo ATP luminescence;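 also: cells exposed to compound for 48 hours before ATP readout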
[7] = growth inhibition of DIPG cells – cell-based, MIPE4.0 library, CellTiter-Glo luminescence, qHTS (AID 1347066; cut-off not given, nearly all actives have AC50 up to about 30 µM;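 also: cells exposed to compound for 48 hours before readout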); settings: SU-DIPG-VI viability, CellTiter-Glo ATP luminescence
[8] = JHH-DIPG-1 glioma cell viability, MIPE5.0 library, CellTiter-Glo luminescence, qHTS (AID 1347067); settings: JHH-DIPG-1 glioma viability, CellTiter-Glo ATP luminescence;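 also: cells exposed to compound for 48 hours before readout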
[9] = growth inhibition of DIPG cells – cell-based, MIPE5.0 library, qHTS (AID 1347068; cut-off not given, nearly all actives have IC50 up to about 30 µM;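 as to IC50: cells exposed to compound for 48 hours before viability readout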); settings: SU-DIPG-XXV viability
[10] = compounds altering circadian rhythm period length – cell-based, LOPAC library, luminescence reporter (AID 2774; call rule not given here;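 also: values are relative to mean of DMSO wells on each plate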); settings: circadian reporter cells, at 7 µM, actives lie on both sides
[11] = system: Hepatitis C virus NS3 helicase; assay: blockers of NS3h binding to ssDNA – biochemical, fluorescence polarization, LOPAC1280 library, primary screen (AID 687035; in the data active = inhibition above about 37%); settings: Purified HCV NS3 helicase, Cy5-dT15 ssDNA binding fluorescence polarization; stronger effect = higher value; concentration not given here
[12] = compounds altering Cy5-DNA-NS3h complex signal – biochemical, LOPAC1280, artefact control for HCV NS3 helicase inhibitor project (AID 687037; call rule not given here); settings: Cy5-DNA-NS3h complex fluorescence interference counterscreen
[13] = system: Aerobactin synthetase IucA (Klebsiella pneumoniae, hypervirulent); assay: biochemical IucA inhibition screen of LOPAC library by absorbance (AID 1346212; call rule not given here;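 also: 100% = no compound wells and 0% = no enzyme wells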); settings: IucA enzyme assay, absorbance (OD) readout; stronger effect = lower value;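 tested at 8 µM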
[14] = viability loss with induced miR-34 in A549 – imaging, A549 dox-inducible miR-34, nuclei and caspase counts, primary screen (AID 1347080;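 active = compounds whose cell count with miR-34 switched on is under 0.7 times the count with it off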); settings: A549 miR-34 inducible, Hoechst nuclei count, 48 h
[15] = MELAS cybrid and Rieske KO viability enhancers – cell-based, MELAS cybrids, Rieske KO mouse fibroblasts, CellTiter-Glo, primary screen (AID 1508586;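 active = mean z-score across replicates of 1.96 or higher in either the MELAS or the Rieske mutant cell line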;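 also: z relative to plate mean and SD of compound and empty wells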); settings: low glucose
[16] = compounds altering viability of human ES cells (AID 493140; call rule not given here;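 also: cells exposed to compounds for four days before counting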); settings: human embryonic stem cell survival screen; stronger effect = higher value
[17] = P. berghei load reduction in hepatocytes – cell-based, HepG2, luciferase luminescence, HepG2 viability, primary screen (AID 624349; in the data active = parasite load remaining mostly below about 12%, no sharp cut-off; inactive = mostly above about 10%;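 also: 100% = mean of DMSO negative control wells on the same plate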); settings: P. berghei liver stage in HepG2, luciferase luminescence, concentration not given here; parasite load remaining: stronger effect = lower value; viability: measured here: HepG2 viability without parasites
[18] = liver-stage malaria parasite load reduction – cell-based, known kinase inhibitor set, luminescence, hepatoma host viability (AID 624392; call rule not given here;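 also: infected cells incubated roughly two days before readout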); settings: Plasmodium liver stage in hepatoma cells, luciferase luminescence, concentration not given here; liver cell % of control: measured here: host liver cell viability; parasite % of control: stronger effect = lower value
[19] = compounds altering HSF1 focus formation in cells – imaging, Selleck Cancer Library (AID 1347162; in the data active = plate-normalised HSF1 focus index below about 0.46); settings: human cells, HSF1 nuclear foci imaging, at 10 µM; SSMD: measured here: HSF1 foci SSMD mean; cell count: measured here: cell number; plate-normalised HSF1 focus index: stronger effect = lower value
[20] = stronger effect = lower value, cell number ratio, induced over uninduced
[21] = measured here: relative caspase fold change +Dox/-Dox
[22] = measured here: total cells with miR-34 induction, stronger effect = lower value
[23] = measured here: total cells without miR-34 induction
[24] = MELAS cybrid survival, CellTiter-Glo 48 h, stronger effect = higher value
[25] = Rieske KO mouse fibroblast survival, CellTiter-Glo 72 h

C[C@]12CC[C@@H]3c4ccc(OC(=O)N(CCCl)CCCl)cc4CC[C@H]3[C@@H]1CC[C@@H]2OP(=O)(O)O
inactive: outcome [1] | outcome [2] | outcome [3] | outcome [4] | outcome [5] | outcome [6] | outcome [7] | outcome [8] | outcome [9]

Cc1[nH]nc2ccc(-c3cncc(OC[C@@H](N)Cc4c[nH]c5ccccc45)c3)cc12
active: AC50 [1] 0.833 µM | AC50 [2] 4.69 µM | AC50 [3] 0.59 µM | AC50 [4] 3.72 µM | AC50 [5] 0.742 µM | AC50 [6] 0.742 µM | AC50 [7] 14.8 µM | AC50 [8] 0.525 µM | IC50 [9] 1.86 µM

C=CCN1CCc2cccc3c2[C@H]1Cc1ccc(O)c(O)c1-3
inactive: period change [10] 0.185 h | inhibition [11] -3% | fluorescence ratio (interference) [12] 1.1 | remaining activity [13] 110%

CCN1CCN(C(=O)Cc2ccc(Nc3ncc(F)c(Nc4ccc(C(=O)Nc5ccccc5Cl)cc4)n3)cc2)CC1
705: cell count [14, 22]
inactive: outcome [2] | fold change [14, 20] 0.811
0.731: fold change [14, 21]
869: cell count [14, 23]
-1.29: z-score [15, 25]
active: AC50 [1] 1.86 µM | AC50 [3] 10.5 µM | AC50 [4] 8.33 µM | AC50 [5] 6.61 µM | AC50 [6] 1.05 µM | AC50 [7] 5.9 µM | AC50 [8] 3.72 µM | IC50 [9] 23.5 µM | z-score [15, 24] 2.83

C/C(=C\c1csc(C)n1)[C@@H]1C[C@@H]2O[C@@H]2CCC[C@H](C)[C@H](O)[C@@H](C)C(=O)C(C)(C)[C@@H](O)CC(=O)O1
inactive: outcome [2] | outcome [5] | outcome [7]
active: AC50 [1] 0.00662 µM | AC50 [6] 0.00934 µM

C=C[C@H]1CN2CCC1C[C@@H]2[C@@H](O)c1ccnc2ccccc12 (some centres undefined)
inactive: survival [16] 1.25 | parasite load remaining [17] 79% | outcome [1] | outcome [3] | outcome [5] | outcome [6] | outcome [8] | outcome [9]
73.5%: viability [17]
active: AC50 [2] 20.9 µM | AC50 [7] 20.9 µM

COCC1(CO)C(=O)C2CCN1CC2 (centres undefined)
inactive: outcome [9]
active: AC50 [1] 23.5 µM | AC50 [2] 20.9 µM | AC50 [3] 20.9 µM | AC50 [4] 18.7 µM | AC50 [5] 8.33 µM | AC50 [6] 16.6 µM | AC50 [8] 10.5 µM

Cc1ccccc1-n1c(Cn2cnc3c(N)ncnc32)nc2cccc(C)c2c1=O
91.8% and 81.8% and 99.4%: liver cell % of control [18]
2.3: SSMD [19]
6650: cell count [19]
inactive: parasite % of control [18] 49.6% and 56.6% and 61.4% | outcome [1] | outcome [5] | outcome [6] | outcome [8] | outcome [9] | plate-normalised HSF1 focus index [19] 1.12
active: AC50 [2] 4.18 µM | AC50 [3] 1.32 µM | AC50 [4] 0.105 µM | AC50 [7] 0.743 µM

Cc1ccccn1.[Cl][Pt][Cl].[NH2-]
inactive: outcome [1] | outcome [2] | outcome [6] | outcome [9]

O=C1C=CC[C@@H]2[C@H]3CCCN4CCC[C@@H](CN12)[C@@H]34
inactive: outcome [1] | outcome [2] | outcome [5] | outcome [6] | outcome [7] | outcome [8] | outcome [9]

CC(C)(O)/C=C\C(=O)[C@](C)(O)[C@H]1[C@H](O)C[C@]2(C)[C@@H]3CC=C4[C@@H](C=C(O)C(=O)C4(C)C)[C@]3(C)C(=O)C[C@@]12C
active: AC50 [1] 0.0661 µM | AC50 [2] 18.7 µM | AC50 [3] 0.105 µM | AC50 [4] 0.0296 µM | AC50 [5] 0.0525 µM | AC50 [6] 0.0295 µM | AC50 [7] 8.33 µM | AC50 [8] 0.0525 µM | IC50 [9] 0.148 µM

O=C(Oc1ccc([N+](=O)[O-])cc1)N1CCC(C(O)(c2ccc3c(c2)OCO3)c2ccc3c(c2)OCO3)CC1
6030 and 8340: cell count [14, 22]
5850 and 9460: cell count [14, 23]
1.13 and 1: fold change [14, 21]
6730: cell count [19]
3.32: SSMD [19]
inactive: outcome [1] | outcome [2] | outcome [3] | outcome [4] | outcome [5] | outcome [6] | outcome [7] | outcome [8] | outcome [9] | fold change [14, 20] 1.03 and 0.881 | plate-normalised HSF1 focus index [19] 1.2 | z-score [15, 24] -0.115
-0.259: z-score [15, 25]

O=C(O)C(=O)c1cn(Cc2ccccc2)c2ccc(-c3ccc(OC(F)(F)F)cc3)cc12
inactive: outcome [1] | outcome [2] | outcome [3] | outcome [4] | outcome [6] | outcome [7] | outcome [8] | outcome [9]

C[C@]12CC[C@H]3[C@@H](CCC4=CC(=O)CC[C@@]43C)[C@@H]1CC[C@@H]2OC(=O)CCC1CCCC1
active: AC50 [2] 23.5 µM
inactive: outcome [1] | outcome [3] | outcome [4] | outcome [5] | outcome [7] | outcome [9]

C[C@]12COC(=O)C[C@@H]1CC[C@@H]1[C@@H]2CC[C@@]2(C)[C@H]1CC[C@]2(C)O
inactive: outcome [1] | outcome [2] | outcome [3] | outcome [4] | outcome [5] | outcome [7] | outcome [8] | outcome [9] | z-score [15, 24] 0.293
0.228: z-score [15, 25]

COC12C(COC(N)=O)C3=C(C(=O)C(C)=C(N)C3=O)N1CC1C2N1C (centres undefined)
active: AC50 [1] 1.48 µM
